From the supplement of paper PMC10849652
Targets with a hit are over-represented here; the source holds about 7,900 in all. About 0.6% of all pairs of compound and target were hits.

What was measured:
Assay in all cases: log2 fold change, soluble protein after heating vs DMSO (PISA); higher = thermal stabilisation; K562 cells, 10 uM, 30 min; active = over 0.2 and 3.5 SD of the protein, either way, in both replicates (recomputed)
[1] = compound: C1=CC=C(C=C1)[C@H](COC2=CC3=C(C=C2)NC(=O)N3)NC(=O)C4=CC=CN(C4=O)CC5=CC(=C(C=C5)F)F
Outline: (§1)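 K562 cells (2×10^6 cells/mL) were treated with 10 μM compound for 30 min, and aliquots were heated for 3 min over 48°C-58°C. Pooled aliquots were extracted in PBS with 0.5% NP-40 at 4°C, and the supernatant after 21,000xg for 90 min was measured by TMTpro 16plex LC-MS/MS with channel sums equalised. Reported thermal stability, relative to control samples and from duplicates, is a log2 fold change.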

[2] = compound: CC1=C(SC2=C1C(=N[C@H](C3=NN=C(N32)C)CC(=O)N)C4=CC=C(C=C4)Cl)C
Outline: as §1

[3] = compound: Cc1sc2c(c1C)C(c1ccc(Cl)cc1)=N[C@@H](CC(=O)OC(C)(C)C)c1nnc(C)n1-2
Outline: as §1

[4] = compound: c1ccc([C@@H]2C[C@H]2NC2CCNCC2)cc1
Outline: as §1

[5] = compound: CC1=C2C(=CC=C1)N=C(N(C2=O)C3=CC=CC=C3C)CN4C=NC5=C(N=CN=C54)N
Outline: as §1

Measured: log2 fold change

CYB561A3 isoform 2 (UniProt Q8NBI2)
inactive: [1] 0.033 | [2] -0.009 | [3] -0.075 | [4] 0.002

EIF4G1 (UniProt Q04637)
inactive: [2] -0.032 | [5] 0.011 | [3] 0.098 | [4] -0.028

FAM207A (UniProt Q9NSI2)
Chain of UniProt Q9NSI2 (Q9NSI2 whole entry, looked up): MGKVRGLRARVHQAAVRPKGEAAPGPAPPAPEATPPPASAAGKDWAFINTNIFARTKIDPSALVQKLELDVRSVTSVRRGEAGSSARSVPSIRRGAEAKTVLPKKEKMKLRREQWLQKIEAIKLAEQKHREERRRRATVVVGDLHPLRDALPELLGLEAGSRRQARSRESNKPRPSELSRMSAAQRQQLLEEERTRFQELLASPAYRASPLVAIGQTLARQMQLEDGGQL
inactive: [1] 0.107 | [5] 0.001 | [3] 0.021

ERF (UniProt P50548)
inactive: [3] -0.515

ENTR1 (UniProt Q96C92)
inactive: [5] 0.191

CWF19L2 (UniProt Q2TBE0)
Chain of UniProt Q2TBE0 (Q2TBE0 whole entry, looked up): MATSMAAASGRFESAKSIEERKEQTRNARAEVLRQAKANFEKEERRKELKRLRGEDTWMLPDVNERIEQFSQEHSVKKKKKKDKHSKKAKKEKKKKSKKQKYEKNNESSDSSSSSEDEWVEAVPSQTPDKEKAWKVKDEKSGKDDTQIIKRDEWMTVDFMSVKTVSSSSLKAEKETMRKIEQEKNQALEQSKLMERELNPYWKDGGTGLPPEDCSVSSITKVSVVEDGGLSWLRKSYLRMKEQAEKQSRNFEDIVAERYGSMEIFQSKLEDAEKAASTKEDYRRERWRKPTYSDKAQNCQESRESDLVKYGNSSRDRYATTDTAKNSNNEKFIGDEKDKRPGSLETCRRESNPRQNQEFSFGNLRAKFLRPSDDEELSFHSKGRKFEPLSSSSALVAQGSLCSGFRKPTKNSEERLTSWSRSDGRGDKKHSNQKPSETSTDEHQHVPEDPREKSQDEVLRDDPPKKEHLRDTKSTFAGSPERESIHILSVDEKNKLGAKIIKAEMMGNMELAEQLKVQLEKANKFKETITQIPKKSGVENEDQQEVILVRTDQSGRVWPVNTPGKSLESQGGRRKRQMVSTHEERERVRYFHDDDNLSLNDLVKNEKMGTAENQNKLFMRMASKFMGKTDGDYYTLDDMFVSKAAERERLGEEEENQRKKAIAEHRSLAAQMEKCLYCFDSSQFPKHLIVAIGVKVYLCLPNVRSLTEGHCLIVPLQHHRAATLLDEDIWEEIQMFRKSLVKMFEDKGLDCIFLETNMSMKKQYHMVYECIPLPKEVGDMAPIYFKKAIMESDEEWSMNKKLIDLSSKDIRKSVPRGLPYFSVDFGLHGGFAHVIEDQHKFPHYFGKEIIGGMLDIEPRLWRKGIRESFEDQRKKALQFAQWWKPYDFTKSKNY
inactive: [2] -0.169 | [3] 0.028 | [4] 0.135

ELF1 (UniProt P32519)
inactive: [2] 0.008 | [3] 0.017 | [4] 0.007

ELAC1 (UniProt Q9H777)
inactive: [2] 0.123 | [5] 0.146 | [4] 0.059

EXOC8 (UniProt Q8IYI6)
inactive: [1] -0.004 | [2] 0.029 | [5] 0.03 | [3] 0.006 | [4] -0.051

EIF3J isoform 2 (UniProt O75822)
Chain of UniProt O75822 (O75822 whole entry, looked up): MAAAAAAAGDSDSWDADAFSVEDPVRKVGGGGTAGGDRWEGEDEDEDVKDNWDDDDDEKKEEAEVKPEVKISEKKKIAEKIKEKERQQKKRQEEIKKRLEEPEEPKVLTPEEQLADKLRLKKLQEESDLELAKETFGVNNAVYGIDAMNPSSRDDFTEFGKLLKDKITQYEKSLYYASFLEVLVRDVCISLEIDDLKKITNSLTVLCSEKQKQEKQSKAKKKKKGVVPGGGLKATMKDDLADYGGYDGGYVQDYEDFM
inactive: [1] 0.092 | [5] 0.25 | [3] 0.049

CYP24A1 (UniProt Q07973)
inactive: [1] 0.17 | [5] -0.175 | [3] 0.266

DCP2 (UniProt Q8IU60)
inactive: [2] -0.121 | [5] -0.044 | [3] 0.077 | [4] 0.068

DOP1A (UniProt Q5JWR5)
inactive: [1] 0.203 | [5] 0.049

DHRS13 (UniProt Q6UX07)
inactive: [2] 0.084 | [5] 0.099 | [3] 0.218 | [4] -0.14

EIF2AK3 (UniProt Q9NZJ5)
inactive: [1] -0.473 | [2] -0.027 | [3] -0.196 | [4] 0.059

DBNL (UniProt Q9UJU6)
inactive: [2] -0.04 | [4] -0.099

DDX27 (UniProt Q96GQ7)
inactive: [2] -0.197 | [5] -0.157 | [3] 0.12 | [4] -0.046

DLK1 (UniProt P80370)
Chain of UniProt P80370 (P80370 whole entry, looked up): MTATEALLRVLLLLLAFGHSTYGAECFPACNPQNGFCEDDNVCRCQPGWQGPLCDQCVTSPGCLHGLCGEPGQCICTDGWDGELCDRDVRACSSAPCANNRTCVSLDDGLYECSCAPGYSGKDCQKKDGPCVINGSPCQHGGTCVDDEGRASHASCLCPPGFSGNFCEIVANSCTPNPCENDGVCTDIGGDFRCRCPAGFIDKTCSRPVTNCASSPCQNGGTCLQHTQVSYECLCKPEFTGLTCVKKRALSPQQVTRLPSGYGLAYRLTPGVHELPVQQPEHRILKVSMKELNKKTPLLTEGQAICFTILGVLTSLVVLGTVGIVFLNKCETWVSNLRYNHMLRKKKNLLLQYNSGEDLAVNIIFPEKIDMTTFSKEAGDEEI
inactive: [2] 0.065 | [5] 0.198 | [4] 0.051

DDX11 (UniProt Q96FC9)
Chain of UniProt Q96FC9 (Q96FC9 whole entry, looked up): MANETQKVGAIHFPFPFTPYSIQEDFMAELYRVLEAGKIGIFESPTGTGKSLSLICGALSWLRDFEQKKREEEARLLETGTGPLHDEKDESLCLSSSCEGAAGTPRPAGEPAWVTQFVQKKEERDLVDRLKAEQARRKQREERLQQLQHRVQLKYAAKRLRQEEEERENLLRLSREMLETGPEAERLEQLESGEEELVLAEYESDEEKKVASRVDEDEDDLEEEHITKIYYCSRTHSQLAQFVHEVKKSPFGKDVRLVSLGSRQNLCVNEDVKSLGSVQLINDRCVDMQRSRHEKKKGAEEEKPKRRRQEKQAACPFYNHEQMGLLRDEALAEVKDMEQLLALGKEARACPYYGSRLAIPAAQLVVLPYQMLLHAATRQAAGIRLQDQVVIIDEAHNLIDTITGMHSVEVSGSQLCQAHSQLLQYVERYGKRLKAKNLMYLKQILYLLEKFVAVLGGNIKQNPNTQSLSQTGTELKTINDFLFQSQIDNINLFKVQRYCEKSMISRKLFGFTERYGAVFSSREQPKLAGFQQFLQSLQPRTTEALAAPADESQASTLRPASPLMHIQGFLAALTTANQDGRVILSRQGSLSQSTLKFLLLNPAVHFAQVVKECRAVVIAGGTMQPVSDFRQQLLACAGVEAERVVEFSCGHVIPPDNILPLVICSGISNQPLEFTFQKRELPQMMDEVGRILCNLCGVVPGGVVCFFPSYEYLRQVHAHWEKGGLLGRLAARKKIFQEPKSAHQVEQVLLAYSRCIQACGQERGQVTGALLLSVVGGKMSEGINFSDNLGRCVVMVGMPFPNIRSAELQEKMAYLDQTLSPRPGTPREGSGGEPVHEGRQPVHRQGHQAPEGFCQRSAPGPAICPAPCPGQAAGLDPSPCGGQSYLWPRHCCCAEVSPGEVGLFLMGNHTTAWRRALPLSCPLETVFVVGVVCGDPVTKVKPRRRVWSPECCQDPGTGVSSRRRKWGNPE
inactive: [1] -0.068 | [5] 0.335 | [3] 0.059

EEF1D isoform 3 (UniProt P29692)
inactive: [3] -0.694

DNM2 isoform 4 (UniProt P50570)
Chain of UniProt P50570 (P50570 whole entry, looked up): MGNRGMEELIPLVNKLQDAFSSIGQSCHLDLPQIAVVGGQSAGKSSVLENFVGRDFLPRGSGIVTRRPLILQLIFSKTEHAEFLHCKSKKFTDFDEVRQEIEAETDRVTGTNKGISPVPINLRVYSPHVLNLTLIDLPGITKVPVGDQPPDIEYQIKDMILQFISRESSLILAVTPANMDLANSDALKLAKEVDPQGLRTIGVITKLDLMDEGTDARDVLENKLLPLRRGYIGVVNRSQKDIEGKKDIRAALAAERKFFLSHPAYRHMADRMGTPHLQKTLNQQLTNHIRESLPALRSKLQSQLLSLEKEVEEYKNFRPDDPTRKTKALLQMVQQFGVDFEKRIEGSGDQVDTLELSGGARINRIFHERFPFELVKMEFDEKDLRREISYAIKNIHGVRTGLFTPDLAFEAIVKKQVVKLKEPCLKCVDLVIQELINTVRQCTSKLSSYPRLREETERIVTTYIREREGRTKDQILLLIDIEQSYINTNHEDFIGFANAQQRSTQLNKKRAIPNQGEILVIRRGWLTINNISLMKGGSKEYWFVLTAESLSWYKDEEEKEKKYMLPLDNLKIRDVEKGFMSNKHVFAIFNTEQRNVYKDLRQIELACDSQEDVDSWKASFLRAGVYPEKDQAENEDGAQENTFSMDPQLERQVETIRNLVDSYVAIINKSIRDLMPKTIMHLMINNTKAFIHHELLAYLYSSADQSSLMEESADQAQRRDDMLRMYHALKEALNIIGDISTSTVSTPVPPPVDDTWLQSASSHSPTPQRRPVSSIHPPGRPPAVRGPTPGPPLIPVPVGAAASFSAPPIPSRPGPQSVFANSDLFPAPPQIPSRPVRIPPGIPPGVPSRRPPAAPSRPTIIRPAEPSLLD
inactive: [1] 0.015 | [2] 0.065 | [4] -0.022

ELOVL7 (UniProt A1L3X0)
inactive: [2] 0.077 | [3] -0.066 | [4] -0.01

EHBP1 (UniProt Q8NDI1)
inactive: [2] -0.163 | [3] 0.041 | [4] 0.229

DYNC1I2 isoform 2 (UniProt Q13409)
Chain of UniProt Q13409 (Q13409 whole entry, looked up): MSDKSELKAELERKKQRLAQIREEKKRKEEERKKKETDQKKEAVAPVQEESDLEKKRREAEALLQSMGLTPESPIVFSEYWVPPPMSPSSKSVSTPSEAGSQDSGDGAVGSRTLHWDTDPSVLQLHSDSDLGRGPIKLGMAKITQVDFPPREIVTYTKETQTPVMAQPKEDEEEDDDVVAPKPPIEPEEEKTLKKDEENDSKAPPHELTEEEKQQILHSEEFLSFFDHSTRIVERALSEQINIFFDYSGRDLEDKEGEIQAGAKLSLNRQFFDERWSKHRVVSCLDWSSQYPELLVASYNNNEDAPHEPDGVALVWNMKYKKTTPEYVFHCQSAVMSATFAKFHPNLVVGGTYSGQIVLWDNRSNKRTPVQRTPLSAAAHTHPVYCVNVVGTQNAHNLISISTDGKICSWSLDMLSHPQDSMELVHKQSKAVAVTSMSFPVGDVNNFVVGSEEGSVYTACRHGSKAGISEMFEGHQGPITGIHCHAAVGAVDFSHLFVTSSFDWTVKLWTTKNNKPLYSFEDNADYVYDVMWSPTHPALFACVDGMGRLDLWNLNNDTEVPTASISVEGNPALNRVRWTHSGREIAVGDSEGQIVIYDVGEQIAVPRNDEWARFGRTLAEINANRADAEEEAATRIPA
inactive: [1] 0.028 | [2] -0.059 | [3] -0.068 | [4] 0.14

CTNNBL1 (UniProt Q8WYA6)
inactive: [1] 0.029 | [5] 0.17

EEF2K (UniProt O00418)
inactive: [2] 0.001 | [5] 0.145 | [4] -0.082

FAM117B (UniProt Q6P1L5)
Chain of UniProt Q6P1L5 (Q6P1L5 whole entry, looked up): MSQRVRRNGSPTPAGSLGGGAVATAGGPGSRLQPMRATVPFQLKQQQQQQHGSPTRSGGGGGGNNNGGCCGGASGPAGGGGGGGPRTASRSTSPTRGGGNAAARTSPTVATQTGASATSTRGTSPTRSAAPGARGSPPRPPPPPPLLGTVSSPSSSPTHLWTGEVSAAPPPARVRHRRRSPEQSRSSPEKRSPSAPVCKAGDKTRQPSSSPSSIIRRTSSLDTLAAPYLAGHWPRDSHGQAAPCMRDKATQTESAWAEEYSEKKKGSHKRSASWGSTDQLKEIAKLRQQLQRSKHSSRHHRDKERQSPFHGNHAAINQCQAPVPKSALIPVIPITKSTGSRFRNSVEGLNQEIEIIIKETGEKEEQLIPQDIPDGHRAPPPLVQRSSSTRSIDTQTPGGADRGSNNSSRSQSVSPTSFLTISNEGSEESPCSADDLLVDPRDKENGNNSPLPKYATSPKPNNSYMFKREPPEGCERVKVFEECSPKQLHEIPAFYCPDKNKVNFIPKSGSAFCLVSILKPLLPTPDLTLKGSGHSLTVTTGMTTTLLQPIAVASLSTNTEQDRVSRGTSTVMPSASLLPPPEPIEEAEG
inactive: [2] 0.283 | [5] 0.116 | [3] -0.097 | [4] -0.024

EBNA1BP2 (UniProt Q99848)
inactive: [1] 0.118 | [2] -0.378 | [5] -0.269 | [3] 0.306 | [4] -0.045

F2RL3 (UniProt Q96RI0)
inactive: [2] 0.175 | [5] 0.06 | [3] -0.197 | [4] 0.032

DNAL1 (UniProt Q4LDG9)
Chain of UniProt Q4LDG9 (Q4LDG9 whole entry, looked up): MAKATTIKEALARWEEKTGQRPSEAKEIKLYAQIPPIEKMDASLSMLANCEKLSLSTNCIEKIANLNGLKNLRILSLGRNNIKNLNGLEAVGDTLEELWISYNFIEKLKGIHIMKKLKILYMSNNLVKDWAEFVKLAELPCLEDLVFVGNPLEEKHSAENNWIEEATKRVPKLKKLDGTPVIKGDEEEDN
inactive: [1] 0.146 | [2] 0.086 | [5] -0.264 | [4] 0.03

EID1 (UniProt Q9Y6B2)
inactive: [3] -0.135

FADS1 (UniProt F5GYH4)
inactive: [1] -0.216 | [5] -0.02 | [3] -0.036

ELMO1 (UniProt Q92556)
inactive: [1] -0.085 | [5] 0.026

DENND1A isoform 6 (UniProt Q8TEH3)
inactive: [1] 0.152 | [5] 0.146 | [3] 0.284

ENTPD7 (UniProt Q9NQZ7)
inactive: [1] 0.066 | [3] 0.173
